Bioassay records (PubChem)
G9a inh: G9a (human) methyltransferase inhibition. G9a H3K9 monomethylation, AlphaScreen, 2 h. Q96KQ7. 350,000 compounds, 8.8% hits. AID 504332. Potency, µM (doses to about 102 µM), without a hit: top-dose activity, negative = inhibition, hits mostly inhibitors; note: % is set by controls: 0 for no effect and ±100 for the full control effect; nearly all actives have a fitted effect of over 75% in size
Target sequence (Q96KQ7 913-1193 limits assumed): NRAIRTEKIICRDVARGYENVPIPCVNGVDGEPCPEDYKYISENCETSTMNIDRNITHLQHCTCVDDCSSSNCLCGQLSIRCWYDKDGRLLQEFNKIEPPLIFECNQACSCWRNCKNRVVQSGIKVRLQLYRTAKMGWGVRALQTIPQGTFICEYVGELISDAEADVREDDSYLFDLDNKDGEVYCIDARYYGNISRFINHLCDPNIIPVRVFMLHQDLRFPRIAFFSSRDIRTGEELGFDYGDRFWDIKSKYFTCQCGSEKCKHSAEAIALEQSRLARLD
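Compounds were preincubated with 20 nM G9a for 15 min, after which biotinylated H3K9 peptide (500 nM) and SAM (20 uM) started a 2 h room-temperature reaction. Monomethylated product was quantified by antibody-based AlphaScreen chemiluminescence.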
JMJD2A Tudor inh: inhibitors of human JMJD2A Tudor domain | 390,000 compounds, 4.4% hits | Potency, µM (doses to about 114 µM), without a hit: top-dose activity change, negative = inhibition, hits mostly inhibitors | AlphaScreen JMJD2A-Tudor / H3K4me3 peptide binding; note: % is set by controls: 0 for no effect and ±100 for the full control effect; nearly all actives have a fitted effect of over 50% in size
BAZ2B block: inhibitors of human BAZ2B bromodomain; Potency, µM (doses to about 114 µM), for inactives: top-dose activity change, negative = inhibition, usual class: inhibitors; 360,000 compounds, 4.4% hits; AlphaScreen BAZ2B-H3K14Ac peptide displacement; note: % is set by controls: 0 for no effect and ±100 for the full control effect; nearly all actives have a fitted effect of over 60% in size
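Protein-peptide AlphaScreen: BAZ2B 50 nM, b-H3K14Ac 50 nM, 1x PBS pH 7.4 + 0.01% Tween-20. Preincubation 30 min RT; cpd 30 min RT (top 110 uM); beads 20 min RT, light-protected.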
HP1b chromo inh: blocks HP1-beta chromodomain binding to methylated histone tails; P83916; AlphaScreen HP1-beta / biotin-H3K9me3 peptide binding; Potency, µM (titrated, usually from 114 µM), without a hit: at the top dose activity change, negative = inhibition, usual class: inhibitors; 390,000 compounds, 0.56% hits; AID 540317; note: nearly all actives have a fitted effect of over 70% in size
Target sequence (P83916 whole entry, looked up): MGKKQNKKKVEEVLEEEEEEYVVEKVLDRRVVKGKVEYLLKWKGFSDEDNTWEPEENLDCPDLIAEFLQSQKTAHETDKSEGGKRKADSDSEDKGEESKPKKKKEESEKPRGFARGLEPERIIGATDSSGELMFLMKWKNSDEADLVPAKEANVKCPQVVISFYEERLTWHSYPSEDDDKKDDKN
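HP1-beta protein (50 nM final) preincubated 30 min at room temperature with biotinylated H3(1-18)K9me3 peptide (50 nM) in PBS pH 7.4, 0.01% Tween-20, then compound added for 30 min. AlphaScreen streptavidin donor/nickel chelate acceptor beads (10 ug/mL final), 30 min dark, luminescence read.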
L3MBTL1 inh: inhibitors of human L3MBTL1; 230,000 compounds, 0.66% hits; AID 485360; Potency, µM (titrated, usually from 57.1 µM), for inactives: at the top dose activity, negative = inhibition, most hits filed as inhibitors; AlphaScreen L3MBTL1–H3K9me1 peptide binding; note: % is set by controls: 0 for no effect and ±100 for the full control effect; nearly all actives have a fitted effect of over 60% in size
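Read-out is AlphaScreen signal from streptavidin donor and nickel chelate acceptor beads (10 ug/mL final each) bridging L3MBTL1 (50 nM) and biotinylated K9-monomethylated H3(1-15) peptide (75 nM), after 30 min compound exposure at room temperature.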
Sfp inh: inhibitors of Bacillus subtilis Sfp phosphopantetheinyl transferase. Biochemical Sfp PPTase activity, qHTS. AID 1490. 310,000 compounds, 3.5% hits. Potency, µM, inactives show largest response in the series, negative = inhibition, usual class: inhibitors;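 note: the enzyme is Sfp with the accession as filed and its product quenches rhodamine fluorescence; 0% = enzyme reaction without inhibitor and -100% = no enzyme wells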
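Sfp 15 nM + cpd, 15 min RT; start w/ rhodamine-CoA 5 uM, BHQ-2-YbbR 12.5 uM (final); 50 mM Hepes pH 7.6, 10 mM MgCl2, 0.01% NP-40, 0.01% BSA; read 525/598 nm at 0 and 30 min.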
An asterisk follows results filed as active; ? = inconclusive; . = not tested or not shown; ! = a repeat was not active; [ ] = remark or other dose. Most compounds without a hit are left out; they make up all but 12% or so of the library. Calls come from the whole dose curve; as a rule, active = well fitted curve in the direction sought with a large enough effect; inconclusive = small, poorly fitted or top-dose-only effect, or another doubt; inactive = no such curve, though single readings can be large; an effect the other way counts as inactive or inconclusive. Potency is the fitted concentration of half-maximal effect.

SMILES | G9a inh | JMJD2A Tudor inh | BAZ2B block | HP1b chromo inh | L3MBTL1 inh | Sfp inh
O=C(CSc1nnc2scc(-c3ccc(Cl)cc3)n12)NCc1ccco1 | 26%[59 µM] | -20% | 4% | 7% | -5% | 6%
OC(CN(Cc1ccccc1)Cc1ccccc1)c1ccccc1 (stereo not drawn) | . | 148% | . | 85%[57 µM] | . | .
COc1ccc(C2=Nn3c(nnc3-c3ccc(OC)cc3OC)SC2)c(OC)c1 | . | -25% | . | . | . | 5%
CCNc1oc(COc2ccccc2F)nc1C#N | 40µM* | -14% | -28% | 27% | -6% | 0%
CC(C)CC(c1nnnn1CCc1ccccc1)N1CCN(C(=O)c2ccco2)CC1 (stereo not drawn) | 13% | 1%[11.4 µM] | 3% | -18% | -1% | -6%
Nc1nn(-c2ccccc2)c(N)c1N=Nc1cccc(F)c1 | 20µM* | 35µM* | 35µM* | ? | -19% | 3%
CC1(C)Cc2c(ccc3ccccc23)C(=O)N1 | -1%[12.7 µM] | -1% | 4% | 45% | 2% | 7%
CC(=O)NC(Cc1ccc(C)cc1)C(=O)NC1CCN(C(=O)NCc2ccccc2)CC1 (stereo not drawn) | 1% | -9% | -8% | 26% | . | 15%
Cc1ccc2c(c1)c1ccc3c(c1n2C)C(=O)C=CC3=O | 1.6µM* | 6.3µM* | 10µM* | 3.2µM* | . | 2.5µM*
O=C(CCCCn1c(=O)c2ccccc2n(Cc2ccccc2F)c1=O)NCc1ccc2c(c1)OCO2 | 21%[59 µM] | -5% | 29% | 63% | . | .
CC(C)[C@H](NC(=O)[C@H](CCC(N)=O)NC(=O)CNC(=O)[C@@H]1CCCN1C(=O)[C@H](Cc1ccc(O)cc1)NC(=O)CN)C(=O)O | . | . | . | . | . | -12%
CC1(C)Cc2c(sc3[nH]c(=O)n(CC(=O)NCC4CCCO4)c(=O)c23)CO1 (stereo not drawn) | -49% | -10% | 2% | 33% | . | 3%
Cc1c(Cc2ccccc2)sc(NC(=O)Cc2ccccc2)c1C(N)=O | . | -31% | . | -52% | . | .
Cc1ccc(/C=C/C(=O)Nc2ccncc2)o1 | ? | ? | 1% | -20% | 2% | -77%
CCOC(=O)C1=C(C)N=c2s/c(=C/c3cccc([N+](=O)[O-])c3O)c(=O)n2C1c1cc(OC)c(OC)c(OC)c1 (stereo not drawn) | 2.2µM* | 14µM* | 7.9µM* | 16µM* | . | 56µM*
Oc1ccc(N=Nc2cccc(Cl)c2)cc1C=Nc1ccc(N2CCOCC2)cc1 | ? | ? | 7.9µM* | ? | -2% | -4%
CC(=C\c1ccccc1)/C=C1/SC(=S)N(CCC(=O)Nc2ccccn2)C1=O | 40µM* | . | ? | . | . | 0%
Cn1c(=O)c(-c2cccs2)nc2cncnc21 | -4%[0.501 µM] | . | . | . | . | -16%
CC(=O)C[C@H](c1ccc([N+](=O)[O-])cc1)c1c(O)c2ccccc2oc1=O | 18%[21.5 µM] | . | . | . | . | 22%
CCc1ccc(C2=NN(C(C)=O)C(c3ccco3)C2)cc1 (stereo not drawn) | . | -19% | ? | 17% | -11% | 25µM*
CCOC(=O)CN(c1ccccc1C)S(=O)(=O)c1ccc(Cl)cc1 | . | 49% | 18% | 85% | . | 3%
Cc1cc(-n2nc3ccccc3n2)c(O)c([N+](=O)[O-])c1 | 79µM* | -29% | -35% | -7% | -6% | -9%
CCc1c(C(C)S(=O)(=O)c2ccc(C)cc2)[nH]c(=O)n1-c1ccc(C)cc1 (stereo not drawn) | 8.9µM* | -29% | -21% | 24% | . | 56µM*
CCOC(=O)C1CCCN(CC(=O)N2CCCc3c2c(=O)oc2ccc(OCc4ccccc4)cc32)C1 (stereo not drawn) | 22µM* | 40µM* | -23% | 8% | . | .
O=C(Oc1cccc(C(=S)N2CCOCC2)c1)c1cccc([N+](=O)[O-])c1 | 45µM* | -32% | -38% | -19% | -10% | -22%
SMILES | G9a inh | JMJD2A Tudor inh | BAZ2B block | HP1b chromo inh | L3MBTL1 inh | Sfp inh
CC(=O)Oc1ccc(N2C(=O)c3cccc4c([N+](=O)[O-])ccc(c34)C2=O)cc1 | . | -11% | 6% | 7% | 1% | -4%
Cc1nc(SCc2nc3ccc(F)cc3[nH]2)c2oc3ccccc3c2n1 | . | ? | . | 25% | -1% | .
O=C1OC[C@H]2CCCN2C(=O)[C@@H](CC(=O)N(CCO)Cc2ccccc2)C/C=C\C[C@@H]1Cc1ccc(F)cc1 | . | -21% | . | 15% | 5% | .
CC(C(=O)Nc1ccc(Br)cc1)N(C)CC(=O)NCc1ccco1 (stereo not drawn) | 8.9µM* | -7% | -5% | 25% | -3% | .
C=CCOC(=O)Nc1c(C(=O)OC)[nH]c2ccccc12 | 50µM* | 7% | -26% | 43% | 8% | -9%
CC(C)=CCC/C(C)=C/CO/N=C1/[C@H]2O[C@@H]2[C@@H](O)[C@H]2[C@H]1CCn1c(=O)n(Cc3cc4c(cc3Cl)OCO4)c(=O)n12 | . | . | . | . | . | 23%
CC(=O)c1ccc(OCCn2cnc3ccccc32)cc1 | 15%[59 µM] | -7% | -30% | 24% | -14% | 5%
COc1cccc(Nc2nnc(SCc3cc([N+](=O)[O-])cc4c3OCOC4)s2)c1 | ? | ? | -35% | 5% | -2% | 16%
N#C/C(=C/c1ccc(O)c(O)c1)C(=O)NCc1ccc(Cl)cc1 | 11µM* | 13µM* | 35µM* | 28µM* | . | -11%
CCOc1ccc(NC(=S)NCCCN2CCN(c3ccc(OC)cc3)CC2)cc1 | 40µM* | ? | 35µM* | -5% | . | 6%
O=C(Nc1ccccc1N1CCCC1)C1CCCO1 (stereo not drawn) | 28µM* | -13% | -28% | 27% | -5% | .
COc1cc(C2Nc3ccccc3C(=O)N2Cc2ccccc2)ccc1OCc1ccc(NC(C)=O)cc1 (stereo not drawn) | . | -22% | . | . | . | .
Cc1cccc(NS(=O)(=O)c2ccc(C)c(NS(=O)(=O)c3cccs3)c2)c1 | ? | -8% | -37% | 22% | -6% | .
O=C(O)CCc1ccc(-c2ccccc2)n1-c1ccc(C(=O)O)cc1 | 14µM*! | -31% | -5% | 25% | . | -5%
Nc1nc2ccc([N+](=O)[O-])c(N)c2s1 | -46%[0.0925 µM] | -30% | -35% | -9% | -10% | 89µM*
O=C(c1ccccc1)c1ccc2ccccc2c1 | . | 215% | . | 315% | . | .
N#Cc1c(-c2ccco2)nc(NCC2CCCO2)[nH]c1=O (stereo not drawn) | 6%[12.7 µM] | -1% | 4% | 25% | -2% | 19%
C=CCn1c(CNS(=O)(=O)c2ccc(Br)cc2)n[nH]c1=S | 32µM* | 28µM* | -13% | 29% | . | 5%
